# Source: PubChem (National Center for Advancing Translational Sciences (NCATS))
# DT40 TDP1 CPT: growth inhibition of DT40 Tdp1-/-;hTDP1 cells with camptothecin (screen for TDP1 inhibitors) | chicken DT40 Tdp1-/-;hTDP1 cells + 20 nM CPT, ATP luminescence, 48 h | Potency, µM (titrated, usually from 46.2 µM), inactives show at the highest dose activity change, negative = growth inhibition, actives largely listed as inhibitors | 12% of 420,000 active; note: potency is the fitted concentration of half-maximal effect; nearly all actives have a fitted effect of over 55% in size
#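 Chicken DT40 Tdp1-/- cells stably complemented with human TDP1 were seeded at 400 cells/well in medium containing 20 nM camptothecin, exposed to pin-transferred compounds, and grown at 37 °C for at least 48 hr. Viability was read as ATP luminescence.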
# TDP1 cell noCPT: qHTS for Inhibitors of human tyrosyl-DNA phosphodiesterase 1 (TDP1): qHTS in cells in absence of CPT; DT40 Tdp1-/- hTDP1 cells, no CPT, ATP luminescence, 48 h; Potency, µM (top dose mostly 46.2 µM), for the others: at the highest dose activity change, negative = growth inhibition, most hits filed as inhibitors; 15% of 420,000 active; note: potency is the fitted concentration of half-maximal effect; nearly all actives have a fitted effect of over 55% in size
#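 Growth kinetics read by CellTiter-Glo luminescence after ≥48 hr at 37 °C. Cells: DT40 Tdp1-/- stably carrying human TDP1, 400 per well, compound exposure in the absence of CPT (DMSO vehicle).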
# IL-1B inflam inh: inhibitors of inflammasome signaling (IL-1 beta secretion); 4.7% of 360,000 active; activity change, % at 57.5 µM; THP-1 LPS/ATP IL-1B secretion, AlphaLISA, 16 h; hits give low values; in the data active = activity change below about -50%; inconclusive = mostly about -30% to -49%
#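 Secreted IL-1B measured by AlphaLISA bead assay after 16 h compound exposure of THP-1 cells; compounds (final up to 57.5 uM) added 1 h before LPS (250 ng/mL) and ATP (1.25 mM) stimulation; lower signal means less secretion.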
# HT1080 IDH1KD tx: kills HT-1080 cells with IDH1 knockdown; 2% of 360,000 active; AID 686971; Potency, µM (highest dose often 46.1 µM), for the others: top-dose activity, negative = toxicity, usual class: cytotoxic; HT-1080 IDH1 knockdown viability, ATP luminescence, 48 h;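 note: potency is the fitted concentration of half-maximal effect; 0% = DMSO wells and -100% = cell-free medium wells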
#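 HT-1080-IDH1KD cells (IDH1 knocked down), 750/well in RPMI with 5% FBS, treated with compound 48 h at 37 degrees C. Viability by CellTiter-Glo luminescence, normalised to DMSO and no-cell wells; concentration-response curves classed.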
# HT1080-NT tox: kills 2HG-producing HT-1080-NT fibrosarcoma cells; HT-1080-NT fibrosarcoma viability, CellTiter-Glo ATP luminescence, 48 h; 1.6% of 360,000 active; Potency, µM (doses to about 46.1 µM), for the others: at the top dose activity, negative = less viability, most hits filed as cytotoxic;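 note: NT is the 2HG producing partner of a matched IDH1 knockdown line; potency is the fitted concentration of half-maximal effect; 0% = DMSO-treated cells and -100% = media-only wells without cells; nearly all actives have a fitted effect of over 55% in size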
#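 HT-1080-NT; 750 cells/well; 5% FBS RPMI; 48 h compound, 37 degrees C; CellTiter-Glo luminescence; curve fitting and curve-class assignment.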
# ALOX12 inh: blocks human arachidonate 12S-lipoxygenase; 1.1% of 580,000 active; P18054; purified 12hLO, xylenol orange hydroperoxide absorbance; Potency, µM (titrated, usually from 108 µM), for inactives: top-dose activity change, negative = inhibition, actives largely listed as inhibitors; note: potency is the fitted concentration of half-maximal effect
# Target sequence (P18054 whole entry, looked up): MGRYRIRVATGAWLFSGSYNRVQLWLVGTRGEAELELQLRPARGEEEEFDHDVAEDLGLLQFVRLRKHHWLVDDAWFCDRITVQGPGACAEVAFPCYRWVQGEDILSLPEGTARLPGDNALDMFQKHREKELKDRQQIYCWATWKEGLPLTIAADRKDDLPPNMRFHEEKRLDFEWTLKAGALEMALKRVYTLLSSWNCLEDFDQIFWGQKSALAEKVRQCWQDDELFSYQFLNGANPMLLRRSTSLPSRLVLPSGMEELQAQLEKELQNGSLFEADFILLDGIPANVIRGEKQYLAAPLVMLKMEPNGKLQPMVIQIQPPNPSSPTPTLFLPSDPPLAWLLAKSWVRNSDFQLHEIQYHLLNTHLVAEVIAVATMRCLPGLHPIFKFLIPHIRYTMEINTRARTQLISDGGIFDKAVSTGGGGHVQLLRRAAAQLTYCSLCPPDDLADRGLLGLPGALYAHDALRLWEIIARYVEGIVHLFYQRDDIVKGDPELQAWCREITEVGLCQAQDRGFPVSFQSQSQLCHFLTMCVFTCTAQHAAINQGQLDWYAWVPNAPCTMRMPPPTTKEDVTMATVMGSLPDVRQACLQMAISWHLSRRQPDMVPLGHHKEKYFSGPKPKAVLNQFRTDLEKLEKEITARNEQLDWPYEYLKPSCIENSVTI
#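 Purified human 12hLO at 150 nM in 25 mM Hepes, 0.01% Triton X-100, pH 7.0, preincubated 15 min at room temperature with compound. Reaction started with 40 uM arachidonic acid, 30 min at room temperature. Hydroperoxide measured by Fe-xylenol orange, 573/405 nm absorbance ratio.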
# Numbers without * were called inactive; ? = inconclusive; nt = no result shown; ! = not active in a repeat; [ ] = another dose, or the depositor's remark. This is one part of a sample in which hits are shown more often than they occur. Unless noted, calls come from the whole dose curve; as a rule, active = well fitted curve in the direction sought with a large enough effect; inconclusive = small, poorly fitted or top-dose-only effect, or another doubt; inactive = no such curve, though single readings can be large; an effect the other way counts as inactive or inconclusive. Unless noted, % is set by controls: 0 for no effect and ±100 for the full control effect.
SMILES,DT40 TDP1 CPT,TDP1 cell noCPT,IL-1B inflam inh,HT1080 IDH1KD tx,HT1080-NT tox,ALOX12 inh
COc1ccc(-c2n[nH]c(=S)n2-c2ccccc2C)cc1OC,-11%,1%,26,-2%,-1%,?
CC(C)(C)c1ccc(C(=O)Nc2ccc(C(O)[C@H]3COCC(=O)N3)cc2)cc1 (stereo partly specified),nt,nt,nt,nt,nt,-17%[176 µM]
COc1ccc(-c2csc3nc(-c4cccnc4)nc(N4CCC(C(N)=O)CC4)c23)cc1OC,?,?,-15,?,?,?
Fc1cc(F)cc(Cc2nc3nccc(-c4ccsc4)n3n2)c1,nt,nt,nt,nt,nt,2%
COc1cccc(S(=O)(=O)Nc2ccc(C(=O)Nc3ccncc3)cc2)c1,13µM*,?,12,9%,6%,-5%
O=C(On1c(-c2ccccc2)nc2ccccc2c1=O)c1ccco1,23µM*,23µM*,-25,-15%,-25%,?
O=C(CSc1nc2[nH]ncc2c(=O)n1-c1ccccc1)c1ccc2c(c1)OCCO2,?,?,-54*,-5%,-25%,-3%
CCC(=O)Nc1ccc(C=C(C(C)=O)C(C)=O)cc1,?,?,-6,2%,0%,?
NNc1cc(Cl)c(Cl)cc1Cl,nt,nt,nt,nt,nt,7.1µM*
CCc1ccc(CNC(=O)c2cnc(N3CCCCC3)c3ccccc23)cc1,23µM*,26µM*,nt,nt,nt,0%
O=C(C(Sc1nncn1-c1ccccc1)c1ccccc1)N1CCOCC1 (stereo unspecified),nt,nt,nt,nt,nt,19%
Cc1ccc(N(C(=O)c2cccs2)C2C=CS(=O)(=O)C2)cc1C (stereo unspecified),nt,nt,nt,nt,nt,-1%
O=C(Nc1ccccc1)C1=C[C@H](c2csc3ccccc23)C[C@H](OCCCCO)O1,?,?,-29,-20%,-19%,?
CC(C)(C)NC(=O)[C@@H]1C[C@@H]2CCCC[C@@H]2CN1C[C@@H](O)[C@H](Cc1ccccc1)NC(=O)[C@H](CC(N)=O)NC(=O)c1ccc2ccccc2n1,?,15µM*,-61*!,23µM*,21µM*,-25%
O=C(CSc1n[nH]c(-c2ccncc2)n1)Nc1ccccn1,-5%,?,39,-4%,-2%,?
Cc1ccc(S(=O)(=O)N(C)c2ccc(OCC(=O)Nc3ccc(S(C)(=O)=O)cc3)cc2)cc1,18µM*,16µM*,-5,-1%,-1%,1%
CCN(CC)S(=O)(=O)c1ccc(-c2csc(N)n2)cc1,nt,nt,nt,nt,nt,8%
COc1ccc(CNCC(O)COc2cccc3c2OC(C)(C)C3)cc1 (stereo unspecified),9.2µM*,8.2µM*,?,-29%,?,-1%
O=C(c1ccn[nH]1)N1CCC(c2noc(COc3ccc(F)cc3)n2)C1 (stereo unspecified),nt,nt,nt,nt,nt,53%
CCOC(=O)N1CCC(N2Cc3cccc(C(=O)Nc4ccccc4OC)c3C2=O)CC1,23µM*,16µM*,-15,-2%,1%,-29%
CCCc1ccc(C(=O)CSc2nc(CN3CCOCC3)nc3ccccc23)cc1,nt,nt,nt,nt,nt,3%
c1ccc(C2CCCN(Cc3nc(CC4CC4)no3)CC2)cc1 (stereo unspecified),-12%,-19%,-3,-12%,-5%,-28%
CC(C)Cc1ccc(C(C)NC(=O)C2CC2C)cc1 (stereo unspecified),nt,nt,nt,nt,nt,18%
Cc1ccc2nc(SCC(=O)Nc3cc(C(C)(C)C)nn3-c3ccccc3)[nH]c2c1,?,-1%,-13,?,-24%,-2%
CCc1cccc(NS(=O)(=O)c2ccc3c(c2)N(C)CCO3)c1,13µM*,?,0,?,-16%,-11%
CC(C)c1c(C(=O)N/N=C/c2cccc(OCc3ccc(F)cc3)c2)nnn1-c1nonc1N,?,16µM*,-83*,-3%,14%,-16%
CC(C)(C)C1CCC2(CC1)C(C#N)=C(SCC(=O)NC1CCCCC1)NC(=O)C2C#N (stereo unspecified),21µM*,16µM*,-25,7%[9.24 µM],?,-13%
CCONC(=O)c1ccc(N(C)C)cc1,nt,nt,nt,nt,nt,2%
